In PubChem BioAssay (EPA / NIEHS) one finds outcome and AC50 data, which are given here for 40 compounds.

Records with an inconclusive call do not appear. Activity calls are given as the source filed them. The calls were made as follows: active = hit-call score of the fitted dose curve at least 0.9, where 1 is the maximum; inconclusive = response in the unintended direction; inactive = score below 0.9.

This assay can be described thus: Tanguay_ZF_120hpf_YSE_legacy: (Legacy) Oregon State University Tanguay Lab 120 Hour Post-fertilization zebrafish Assay for Yolk Sac Edema (AID 2283634).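 As to AC50: actives raise the incidence of yolk sac edema above the DMSO baseline.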 The method, then: Tanguay_ZF_120hpf_legacy is a whole embryo, multiplexed endpoint assay using zebrafish larvae exposed for 120 hours post fertilization on a 96-well plate.Tanguay_ZF_120hpf_YSE_legacy is one of one assay component(s) measured or calculated from the Tanguay_ZF_120hpf_legacy assay. It is designed to make measurements of zebrafish development as detected with brightfield microscopy of developing zebrafish embryos.Data from the assay component Tanguay_ZF_120hpf_YSE_legacy was analyzed into 1 assay endpoints. This assay endpoint, Tanguay_ZF_120hpf_YSE_legacy, was analyzed in the positive analysis fitting direction relative to DMSO as the negative control and baseline of activity. Using a type of morphology reporter, gain-of-signal activity can be used to understand changes in developmentals as they relate to the whole embryo. To generalize the intended target to other relatable targets, this assay endpoint is annotated to the zebrafish development intended target family, where the subfamily is extra-embryonic membrane development.
Zebrafish husbandry: Tropical 5D wild-type adult zebrafish were housed in at an approximate density of 1000 per 100 gallon tank at the Sinnhuber Aquatic Research Laboratory, Oregon State University, Corvallis, OR. Each tank was kept at standard laboratory conditions of 28C on a 14-h light/10-h dark photoperiod in fish water consisting of reverse osmosis water supplemented with a commercially available salt (Instant Ocean). Spawning funnels were placed into the tanks the night prior, and embryos were collected and staged. To increase bioavailability, the chorion was enzymatically removed using pronase (63.6mg/ml, >/= 3.5U/mg, Sigma-Aldrich: P5147) at 4 hours post fertilization (hpf) using a custom automated dechorionator.Chemical exposures: Six hpf dechorionated embryos were placed 1 embryo per well in a 96-well plate prefilled with 90 ul of EM using automated embryo placement systems (AEPS). Ten microliters of each row of dilution plate 2 was added to 2 exposure plates. The final DMSO concentration used was 0.64% (vol/vol). Thirty-two embryos were also exposed to 5uM trimethyltin chloride (positive control). Plates were sealed to prevent evaporation and foil covered to reduce light exposure and kept in a 28C incubator. Embryos were statically exposed until 120 hpf. At 24 hpf, embryos were assessed for photomotor response using a custom photomotor response analysis tool (PRAT) and for developmental toxicity endpoints (MO24: mortality at 24 hpf, DP: developmental progression, SM: spontaneous movement, and NC: notochord distortion). At 120 hpf, locomotor activity was measured using Viewpoint Zebralab and assessed for 18 endpoints. Zebrafish acquisition and analysis program (ZAAP), a custom program designed to inventory, acquire, and manage zebrafish data, was used to collect developmental endpoints as either present or absent (i.e., binary responses were recorded). If mortality occurred for an embryo (at either 24 or 120 hpf), the non-mortality endpoints were not measured.
Turning to `CN(C)C(=O)Nc1ccc(Cl)cc1`, the compound was classed as inactive. Same read-out and setting: the same measure for `CCCCC(CC)COC(=O)c1ccc(C(=O)OCC(CC)CCCC)c(C(=O)OCC(CC)CCCC)c1` (stereo not given): “inactive”. Still for that read-out and setting: under `C1=Cc2cccc3cccc1c23` stands “inactive”. The same measure, in the same setting: the same measure for `Clc1ccc(C(c2ccc(Cl)cc2)C(Cl)Cl)cc1`: “inactive”; for `CCC(C)c1ccc(O)cc1` (stereo not given): “inactive”. Consider `ClC1=C(Cl)[C@]2(Cl)[C@H]3[C@H]([C@@H]4C=C[C@H]3C4)[C@@]1(Cl)C2(Cl)Cl`, for which the compound was classed as inactive. Still for that read-out and setting: under `Cc1ccc(N=C=O)cc1N=C=O` stands “inactive”; under `CC(C)(C)OOC(=O)c1ccccc1`, “inactive”. In the case of `COC(=O)Nc1nc2ccccc2[nH]1`, the AC50 is 47.5 µM (active). As for `Nc1cc(Cl)cc(C(=O)O)c1Cl`, the result was inactive. On the same count and under the same terms, the same measure for `Nc1ccc(Cc2ccc(N)cc2)cc1`: “inactive”; for `CCN(CC)N=O`: “inactive”; for `c1ccc2c(c1)oc1ccccc12`: “inactive”. The same measure, in the same setting: the same measure for `O=C(Oc1ccc(Br)cc1)N1CCN2CCC1CC2`: “inactive”; for `[O-][Cl+]O`: “inactive”. In the case of `CO[C@@H]1[C@H](OC(=O)NC(=O)CCl)CC[C@]2(CO2)[C@H]1[C@@]1(C)O[C@@H]1CC=C(C)C`, the AC50 was 0.0035 µM (active).

As for `Cc1ccc(N)c(N)c1`, the call was inactive. The same measure, in the same setting: the same measure for `c1ccc(C2CO2)cc1` (stereo not given): “inactive”. Still for that read-out and setting: the same measure for `CN(C)[C@@H]1C(=O)C(C(N)=O)=C(O)[C@@]2(O)C(=O)C3=C(O)c4c(O)cccc4[C@@](C)(O)[C@H]3C[C@@H]12`: “inactive”. Take `Cc1cccc(N)c1N`: the AC50 was 10.6 µM (active). Consider `Brc1ccc(Oc2ccccc2)cc1`, for which the compound was called inactive.

Consider `Cc1cc(N=Nc2ccccc2C)ccc1N`, for which the outcome was inactive. The same measure, in the same setting: under `OCCOCCO` stands “inactive”; under `COc1cc(C=O)cc2c1[C@H](COC(N)=O)[C@]1(OC(C)=O)ON2C[C@H]2[C@@H]1N2C(C)=O`, “inactive”.

With `Cc1ccc([N+](=O)[O-])cc1`, the outcome was inactive. Still for that read-out and setting: under `Cn1cc(-c2ccccc2)c(=O)c(-c2cccc(C(F)(F)F)c2)c1` stands “inactive”; under `c1ccc(N=Nc2ccccc2)cc1`, “inactive”. On the same count and under the same terms, the same measure for `O=[N+]([O-])c1ccc(Oc2ccc(Cl)cc2Cl)cc1`: “inactive”; for `c1ccc(NNc2ccccc2)cc1`: “inactive”. With `[Cl-].[Cl-].[Hg+2]`, the AC50 is 4.25 µM (active). `Nc1ccc(Oc2ccc(N)cc2)cc1`: the compound was classed as inactive. Still for that read-out and setting: the same measure for `CCCSC(=O)N(CCC)CCC`: “inactive”; for `CS(=O)(=O)NC(=O)c1cc(Oc2ccc(C(F)(F)F)cc2Cl)ccc1[N+](=O)[O-]`: “inactive”. Still for that read-out and setting: under `ClC1=C(Cl)C2(Cl)C3C(Cl)C=CC3C1(Cl)C2(Cl)Cl` (stereo not given) stands “inactive”; under `Clc1ccc(C(c2ccc(Cl)cc2)C(Cl)(Cl)Cl)cc1`, “inactive”; under `CC(C)(OOC(C)(C)c1ccccc1)c1ccccc1`, “inactive”. On the same count and under the same terms, the same measure for `C=CCc1ccc2c(c1)OCO2`: “inactive”; for `CC(C)(C)OOC(C)(C)CCC(C)(C)OOC(C)(C)C`: “inactive”. Regarding `OCCCl`, the compound was classed as inactive.

Take `CC(C)N(Cc1ccccc1)C(=O)C(C)(C)C`: the compound was classed as inactive.

A word on the AC50: it is the midpoint of the concentration-response curve, whichever way the signal moves.
